Assay results as given in PMC5700166.

Legend:
Assay in all cases: protein-binding microarray (PBM); PBM: ~300 nM protein, 6 mM HEPES pH 7.8, 80 mM KCl, 0.5 mM EDTA, 0.5 mM EGTA, 6% glycerol, 35 ng/ul poly-dIdC, 1% milk, 1 h, room temperature; Ap Aiptasia and Nv Nematostella (sea anemones) / Co Capsaspora / Aq Amphimedon (sponge) / Dm Drosophila / Hu human; RHD is the Rel homology domain; high values mean tight binding
Settings in all cases: dsDNA, one strand shown
GST-Ap-NF-kB RHD = target: T1, GST-Ap-NF-kB RHD (Exaiptasia pallida (Aiptasia), UniProt A0A913YAJ5 2-422)
T1 sequence: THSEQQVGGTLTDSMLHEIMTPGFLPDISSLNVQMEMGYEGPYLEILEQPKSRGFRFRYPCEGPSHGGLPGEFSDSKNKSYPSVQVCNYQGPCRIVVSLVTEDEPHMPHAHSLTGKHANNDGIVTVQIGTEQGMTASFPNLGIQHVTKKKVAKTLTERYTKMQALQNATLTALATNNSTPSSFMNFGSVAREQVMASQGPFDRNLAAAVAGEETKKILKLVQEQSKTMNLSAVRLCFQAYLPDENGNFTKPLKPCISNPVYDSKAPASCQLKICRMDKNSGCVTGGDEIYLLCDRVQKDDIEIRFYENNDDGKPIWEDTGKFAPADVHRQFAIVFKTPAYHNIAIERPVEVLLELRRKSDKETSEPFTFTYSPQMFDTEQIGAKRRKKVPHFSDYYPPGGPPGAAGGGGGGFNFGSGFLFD

[1] = target: T2, GST-Nv-NF-kB (Cys allele) (Nematostella vectensis, UniProt E5G601 2-411)
T2 sequence: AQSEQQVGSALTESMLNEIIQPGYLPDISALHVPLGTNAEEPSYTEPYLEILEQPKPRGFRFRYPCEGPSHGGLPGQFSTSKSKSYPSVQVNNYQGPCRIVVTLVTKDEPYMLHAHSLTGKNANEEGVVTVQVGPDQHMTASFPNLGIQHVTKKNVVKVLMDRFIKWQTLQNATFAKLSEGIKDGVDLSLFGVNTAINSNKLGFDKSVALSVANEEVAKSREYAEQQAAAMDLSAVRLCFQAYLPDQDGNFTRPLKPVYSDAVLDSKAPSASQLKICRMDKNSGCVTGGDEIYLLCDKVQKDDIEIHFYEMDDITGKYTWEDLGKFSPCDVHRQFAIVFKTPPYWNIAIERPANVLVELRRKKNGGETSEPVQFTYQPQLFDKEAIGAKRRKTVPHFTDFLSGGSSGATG

GST-Co-NF-kB = target: T3, GST-Co-NF-kB (Capsaspora owczarzaki, UniProt F1ARL5 200-546)
T3 sequence: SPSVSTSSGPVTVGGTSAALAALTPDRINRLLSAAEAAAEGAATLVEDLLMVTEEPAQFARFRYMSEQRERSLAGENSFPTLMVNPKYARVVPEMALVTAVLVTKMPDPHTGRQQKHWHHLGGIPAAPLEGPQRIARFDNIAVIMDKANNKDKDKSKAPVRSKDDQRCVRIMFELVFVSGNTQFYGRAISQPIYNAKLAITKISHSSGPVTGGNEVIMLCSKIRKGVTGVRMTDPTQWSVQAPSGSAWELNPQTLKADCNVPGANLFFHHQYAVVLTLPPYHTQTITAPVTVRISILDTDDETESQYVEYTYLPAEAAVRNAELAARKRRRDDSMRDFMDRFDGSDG

GST-Dm-Relish = target: T4, GST-Dm-Relish (Drosophila melanogaster, UniProt Q94527 99-473)
T4 sequence: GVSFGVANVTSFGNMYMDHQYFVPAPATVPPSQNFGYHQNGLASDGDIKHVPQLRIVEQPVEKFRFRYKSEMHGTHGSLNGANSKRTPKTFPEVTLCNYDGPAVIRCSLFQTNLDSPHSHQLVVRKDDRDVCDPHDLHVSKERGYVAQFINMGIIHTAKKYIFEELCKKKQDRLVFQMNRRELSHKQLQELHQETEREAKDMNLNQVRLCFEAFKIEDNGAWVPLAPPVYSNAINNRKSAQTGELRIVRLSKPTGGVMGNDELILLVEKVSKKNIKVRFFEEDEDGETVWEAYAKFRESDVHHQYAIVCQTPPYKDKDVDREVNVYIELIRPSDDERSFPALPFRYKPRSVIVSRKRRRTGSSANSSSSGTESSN

GST-Aq-NF-kB = target: T5, GST-Aq-NF-kB (Amphimedon queenslandica, UniProt A9Y5G7 2-389)
T5 sequence: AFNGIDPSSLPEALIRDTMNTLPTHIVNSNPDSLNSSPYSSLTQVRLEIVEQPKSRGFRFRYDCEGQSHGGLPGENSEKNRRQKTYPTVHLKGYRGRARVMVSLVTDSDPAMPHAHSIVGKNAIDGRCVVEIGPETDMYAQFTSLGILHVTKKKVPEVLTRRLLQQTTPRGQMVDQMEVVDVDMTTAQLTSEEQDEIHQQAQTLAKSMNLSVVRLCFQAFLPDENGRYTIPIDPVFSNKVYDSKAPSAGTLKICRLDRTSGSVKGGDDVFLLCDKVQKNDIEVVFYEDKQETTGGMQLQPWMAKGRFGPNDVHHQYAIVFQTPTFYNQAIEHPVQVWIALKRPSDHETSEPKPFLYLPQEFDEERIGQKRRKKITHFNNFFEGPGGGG

Sequence	binding signal (GST-Ap-NF-kB RHD)	binding signal [1]	binding signal (GST-Co-NF-kB)	binding signal (GST-Dm-Relish)	binding signal (GST-Aq-NF-kB)
CCGATTAACATCACGGGATTTACTGATGTTAATCGGGTCTTGATTCGCTTGACGCTGCTG	2.52 z-score	2.6 z-score	1.01 z-score	7.12 z-score	3.52 z-score
CCGATTAACATCACCAAATTCCCTGATGTTAATCGGGTCTTGATTCGCTTGACGCTGCTG	4.1 z-score	4.67 z-score	3.82 z-score	4.02 z-score	4.03 z-score
CCGATTAACATCAGGGGAGAATATGATGTTAATCGGGTCTTGATTCGCTTGACGCTGCTG	4.99 z-score	5.42 z-score	7.41 z-score	1.73 z-score	3.83 z-score
CCGATTAACATCAGGGATTCACCTGATGTTAATCGGGTCTTGATTCGCTTGACGCTGCTG	5.22 z-score	4.92 z-score	1.03 z-score	9.89 z-score	5.57 z-score
CCGATTAACATCAGGGGATCTACTGATGTTAATCGGGTCTTGATTCGCTTGACGCTGCTG	5.31 z-score	4.68 z-score	1.96 z-score	9.02 z-score	5.74 z-score
CCGATTAACATCACGGGAAGTCCTGATGTTAATCGGGTCTTGATTCGCTTGACGCTGCTG	2.98 z-score	3.06 z-score	1.33 z-score	7.73 z-score	6 z-score
CCGATTAACATCAGGGGGACAAATGATGTTAATCGGGTCTTGATTCGCTTGACGCTGCTG	4.37 z-score	4.84 z-score	7.51 z-score	2.64 z-score	4.19 z-score
CCGATTAACATCAAGAGTTTCCCTGATGTTAATCGGGTCTTGATTCGCTTGACGCTGCTG	4.29 z-score	5.34 z-score	3.98 z-score	2.43 z-score	5.12 z-score
CCGATTAACATCAAAAACTACCCTGATGTTAATCGGGTCTTGATTCGCTTGACGCTGCTG	4.12 z-score	3.21 z-score	3.13 z-score	5.43 z-score	4.72 z-score
CCGATTAACATCAAATTCCCTCGTGATGTTAATCGGGTCTTGATTCGCTTGACGCTGCTG	3.11 z-score	4.96 z-score	2.32 z-score	3.26 z-score	4.09 z-score
CCGATTAACATCAGGGGTTCACCTGATGTTAATCGGGTCTTGATTCGCTTGACGCTGCTG	3.84 z-score	2.71 z-score	1.45 z-score	8.89 z-score	4.82 z-score
CCGATTAACATCAGGGGCAACCCTGATGTTAATCGGGTCTTGATTCGCTTGACGCTGCTG	2.71 z-score	2.89 z-score	2.31 z-score	3.06 z-score	5.52 z-score
CCGATTAACATCACGGGATTTCCTGATGTTAATCGGGTCTTGATTCGCTTGACGCTGCTG	4.81 z-score	4.51 z-score	1.37 z-score	7.57 z-score	6.62 z-score
CCGATTAACATCAGGGGAGCCCCTGATGTTAATCGGGTCTTGATTCGCTTGACGCTGCTG	8.45 z-score	6.25 z-score	3.64 z-score	8.74 z-score	8.27 z-score
CCGATTAACATCAAAAACACCCCTGATGTTAATCGGGTCTTGATTCGCTTGACGCTGCTG	4.85 z-score	3.9 z-score	3.98 z-score	5.77 z-score	4.95 z-score
CCGATTAACATCACGTGTTTCCCTGATGTTAATCGGGTCTTGATTCGCTTGACGCTGCTG	2.62 z-score	2.76 z-score	3 z-score	3.51 z-score	3.35 z-score
CCGATTAACATCACGGGGTTCCCTGATGTTAATCGGGTCTTGATTCGCTTGACGCTGCTG	4.82 z-score	2.58 z-score	2.51 z-score	9.28 z-score	6.02 z-score
CCGATTAACATCAGGGGGAAGCATGATGTTAATCGGGTCTTGATTCGCTTGACGCTGCTG	4.43 z-score	5.1 z-score	7.73 z-score	3.21 z-score	4.01 z-score
CCGATTAACATCAGGCCACCCCCTGATGTTAATCGGGTCTTGATTCGCTTGACGCTGCTG	3.91 z-score	2.49 z-score	2.66 z-score	5.42 z-score	5.7 z-score
CCGATTAACATCAGGGGAGCACCTGATGTTAATCGGGTCTTGATTCGCTTGACGCTGCTG	4.77 z-score	3.52 z-score	3.23 z-score	4.91 z-score	4.81 z-score
CCGATTAACATCAAGCAATTCCCTGATGTTAATCGGGTCTTGATTCGCTTGACGCTGCTG	3.2 z-score	4.28 z-score	2.25 z-score	1.23 z-score	3.57 z-score
CCGATTAACATCAAGCATCCCCCTGATGTTAATCGGGTCTTGATTCGCTTGACGCTGCTG	4.92 z-score	5.03 z-score	4.28 z-score	3.89 z-score	4.87 z-score
CCGATTAACATCACCCGTTTCCCTGATGTTAATCGGGTCTTGATTCGCTTGACGCTGCTG	2.8 z-score	3.24 z-score	3.33 z-score	1.19 z-score	3.03 z-score
CCGATTAACATCACCCAACCCCCTGATGTTAATCGGGTCTTGATTCGCTTGACGCTGCTG	4.6 z-score	2.94 z-score	2.21 z-score	4.3 z-score	3.45 z-score
CCGATTAACATCAAGGGGGGAGATGATGTTAATCGGGTCTTGATTCGCTTGACGCTGCTG	5.84 z-score	5.1 z-score	6.56 z-score	2.93 z-score	4.98 z-score
